Data on 26 compounds can be found in PubChem BioAssay (NCATS).

Inconclusive results are not listed. Where a call stands in place of a potency, no number is given. Calls of active or inactive are those of the source. Calls come from the whole dose curve; as a rule, active = well fitted inhibition curve with a large enough effect; inconclusive = small, poorly fitted or top-dose-only effect; inactive = flat fitted curve, though single readings scatter.

Sequence of Calcium and integrin-binding protein 1 (Homo sapiens) (Q99828 whole entry, looked up): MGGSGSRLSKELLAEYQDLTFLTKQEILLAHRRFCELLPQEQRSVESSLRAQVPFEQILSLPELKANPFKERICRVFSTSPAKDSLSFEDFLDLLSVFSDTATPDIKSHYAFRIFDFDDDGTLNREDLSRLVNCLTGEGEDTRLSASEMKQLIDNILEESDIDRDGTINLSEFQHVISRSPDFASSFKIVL

This experiment deals with Calcium and integrin-binding protein 1 (Homo sapiens) (UniProt Q99828). As to the kind of experiment: Primary qHTS for Identification of Calcium Integrin Binding Protein 1 (CIB1) Competitor (AID 1508620).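 Note: GST tagged CIB1 binding a fluorescein labelled alphaIIb integrin peptide tracer; top concentration of the series differs between compounds.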 The note with it: CIB1-GST / FITC-alphaIIb peptide fluorescence polarization; series mostly up to 57.7 µM. The procedure, abridged:
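CIB1-GST (1 uM final) and compound incubated 15 min at room temperature before adding FITC-alphaIIb peptide tracer (100 nM final). Competition for binding read by fluorescence polarization (ex 480, em 540) after another 15 min at room temperature.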
(qHTS replaces the single test concentration by a dilution series.)
Turning to `COC1CC(=O)C23C(=O)NC(CC(C)C)C2C(C)C(C)=CC3/C=C(\C)CCC1O` (stereo unspecified), the Potency result is “inactive”. As for `CCOC(=O)c1ccc(N(C)c2csc(-c3ccccc3)n2)cc1`, the Potency result is “inactive”. Consider `Cc1nnc(C(C)C)n1C1CC2CCC(C1)N2CCC(NC(=O)C1CCC(F)(F)CC1)c1ccccc1` (stereo unspecified), for which the Potency entry was “inactive”. For `CC1(C)C[C@H]2C3=CCC4[C@@]5(C)CC[C@H](O[C@H]6O[C@H](C(=O)O)[C@@H](O)[C@H](O)[C@H]6O[C@H]6O[C@H](CO)[C@@H](O)[C@H](O)[C@H]6O[C@@H]6O[C@H](CO)[C@@H](O)[C@H](O)[C@H]6O)[C@](C)(CO)C5CC[C@@]4(C)[C@]3(C)CC[C@@]2(C)[C@H](O[C@@H]2OC[C@H](O)[C@H](OC3O[C@H](CO)[C@@H](O)[C@H](O)[C@H]3O)[C@H]2O)[C@@H]1O` (stereo partly specified), the activity change, negative = inhibition was -7.85% [at 12.4 µM] (inactive). For `COC(=O)C1=CO[C@@H](O[C@@H]2O[C@H](CO)[C@@H](O)[C@H](O)[C@H]2O)[C@@H]2[C@@H](C)[C@@H](O)C[C@H]12`, the Potency result is “inactive”. On the same count and under the same terms, the entry for `O=S(=O)(Nc1ccc(C(O)(C(F)(F)F)C(F)(F)F)cc1)c1cccs1` is “inactive”; for `CNC(=O)[C@H]1O[C@@H](n2cnc3c(NCc4ccc(N)c(I)c4)ncnc32)[C@H](O)[C@@H]1O` it is “inactive”.

On to `O=C(Nc1cccnn1)N1CCC(=Cc2cccc(Oc3ccc(C(F)(F)F)cn3)c2)CC1`, for which the Potency entry was “inactive”. Same read-out and setting: for `COc1ccc2c(c1O)OC[C@H]1c3ccc(O)cc3O[C@@H]21` the value was “inactive”. `C[C@@H]1O[C@@H](O[C@H]2[C@H](OC(=O)[C@]34CCC(C)(C)C[C@H]3C3=CCC5[C@@]6(C)CC[C@H](O[C@@H]7O[C@H](CO[C@@H]8OC[C@H](O)[C@H](O)[C@H]8O)[C@@H](O)[C@H](O)[C@H]7O)C(C)(C)C6CC[C@@]5(C)[C@]3(C)C[C@H]4O)OC[C@@H](O)[C@@H]2O)[C@H](O)[C@H](O)[C@H]1O[C@@H]1OC[C@H](O)[C@H](O[C@@H]2OC[C@@H](O)[C@H](O)[C@H]2O)[C@H]1O` (stereo partly specified): the activity change, negative = inhibition was 0.282% [at 12.4 µM] (inactive).

Take `CN1CCC(c2c[nH]c3ccc(NC(=O)c4ccc(F)cc4)cc23)CC1`: the Potency entry is “inactive”. For `CCC(=O)O[C@]1(C(=O)CCl)[C@@H](C)C[C@H]2[C@@H]3C[C@H](F)C4=CC(=O)C=C[C@]4(C)[C@@]3(F)[C@@H](O)C[C@@]21C`, the Potency result was “inactive”. In the case of `CC1CCC2(C(=O)OC3OC(CO)C(O)C(O)C3O)CCC3(C)C(=CCC4C5(C)CC(O)C(O)C(C)(C(=O)O)C5CCC43C)C2C1(C)O` (stereo unspecified), the Potency result was “inactive”. On the same count and under the same terms, the entry for `CC(C)(O)C1CC=C(C(=O)OCC2OC(Oc3c(O)cc(C(=O)O)cc3O)C(O)C(O)C2O)CC1` (stereo unspecified) is “inactive”; for `OC[C@H]1O[C@@H](OCCc2ccc(O)cc2)[C@H](O)[C@@H](O)[C@@H]1O` it is “inactive”.

Regarding `CC1(C)CCCC2(C)C3=C(C(=O)OC3O)C(O)CC12` (stereo unspecified), the Potency result is “inactive”.

`COc1ccc(/C=C/C(=O)O[C@H]2[C@@H]3C=CO[C@@H](O[C@@H]4O[C@H](CO)[C@@H](O)[C@H](O)[C@H]4O)[C@@H]3[C@@]3(CO)O[C@@H]23)cc1O`: the Potency result was “inactive”. Same read-out and setting: for `CC(CCC1C(C(=O)O)=CC(=O)CC1(C)C)O[C@@H]1O[C@H](CO)[C@@H](O)[C@H](O)[C@H]1O` (stereo partly specified) the value was “inactive”. Regarding `C(#Cc1cccc(CN2CCOCC2)c1)CCN1CCCCC1`, the Potency entry was “inactive”. Take `C=C/C=C/[C@@H]1OC[C@H](/C=C/C=C/C)[C@H]1O`: the Potency entry is “inactive”. Same read-out and setting: the entry for `C[C@@H]1CC[C@]2(C(=O)O)CC[C@]3(C)C(=CCC4[C@]5(C)C(CC[C@]43C)C(C)(C)[C@@H](O)[C@H](O)[C@@H]5O)C2[C@]1(C)O` (stereo partly specified) is “inactive”. As for `Cc1nc2c(-c3cnc(N)nc3)nc(N3CCOCC3)nc2n1C(C)C`, the Potency entry was “inactive”.

In the case of `NS(=O)(=O)OC[C@@H]1C[C@@H](n2ccc3c(N[C@H]4CCc5ccccc54)ncnc32)C[C@@H]1O`, the Potency entry was “inactive”. `CC1CCC2C(C)(C)C(O)CCC2(C)C12Cc1c(O)cc3c(c1O2)CN(C(CCC(N)=O)C(=O)O)C3=O` (stereo unspecified): the Potency result was “inactive”. Turning to `COc1ccc(C(=O)O[C@H]2CC(C)=CC[C@@]3(C)[C@@H](OC(C)=O)C[C@@](O)(C(C)C)[C@H]23)cc1`, the Potency entry was “inactive”. Still for that read-out and setting: the entry for `CC1(CO)CC[C@]2(C(=O)O[C@@H]3O[C@H](CO)[C@@H](O)[C@H](O)[C@H]3O)CC[C@]3(C)C(=CCC4[C@@]5(C)CC[C@H](O[C@@H]6O[C@H](C(=O)O)[C@@H](O)[C@H](O)[C@H]6O)C(C)(C)C5CC[C@]43C)C2C1` (stereo partly specified) is “inactive”.
